Compound activity as filed in PubChem BioAssay.
An excerpt weighted towards active compounds, which were near 2.4% of everything screened.
Pf_Dd2_growth: P. falciparum Dd2 growth inhibition | SYBR Green, 72 h; hits give low values | 2.3% of 94,000 active | activity change, % at 10 µM; in the data active = activity change below about -80%
C_diff_HTS: inhibitors of Clostridium difficile growth | Clostridium difficile clinical isolate growth, OD600, 24 h; hits give low values | growth activity, negative = inhibition, % at 16 µg/mL (by protocol) | 0.25% of 86,000 active | AID 1259249;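 active = mean growth activity at or below -80% and every replicate also at or below -80%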
A number is an active result; . = inactive; ? = inconclusive; / = no result shown.

SMILES Pf_Dd2_growth C_diff_HTS
O=C(C[C@@H]1C=C[C@@H](NC(=O)C2CCC2)[C@@H](CO)O1)NCC1CC1 . .
COc1ccc2c3c([nH]c2c1)[C@@H](CO)N(Cc1ccccc1)CC31CCN(S(=O)(=O)c2ccc(C)cc2)CC1 . .
OC[C@H]1Nc2ccc(-c3cccc(F)c3)cc2[C@H]2[C@@H]1CCN2Cc1ccc(F)cc1 . .
CN(C)CC(=O)Nc1ccc2c(c1)[C@H]1C[C@H](CC(=O)NCCN3CCCCC3)O[C@@H](CO)[C@H]1O2 . .
Cc1ccc(S(=O)(=O)N(C)C[C@H]2Oc3cc(C#Cc4ccncc4)ccc3S(=O)(=O)N([C@H](C)CO)C[C@@H]2C)cc1 -81 .
OC[C@H]1Nc2ccc(-c3cccc(F)c3)cc2[C@H]2[C@@H]1CCN2Cc1ccncc1 . .
O=C(c1ccncc1)N1C[C@H]2[C@@H](c3ccccc31)[C@@H](CO)N2C(=O)c1ccncc1 . .
COc1ccc2c3c([nH]c2c1)[C@H](CO)N(Cc1ccc(Cl)cc1)CC31CCN(C(=O)CN(C)C)CC1 ? .
COc1cccc(CN2CCCCN3[C@H](CO)[C@@H](c4ccc(C#Cc5cccnc5)cc4)[C@H]3C2)c1 -86 .
Cc1ccc(S(=O)(=O)N(C)C[C@H]2OCCCC[C@H](C)Oc3ccc(NC(=O)Nc4ccc5c(c4)OCO5)cc3C(=O)N([C@H](C)CO)C[C@@H]2C)cc1 . /
Cc1cccc(S(=O)(=O)N(C)C[C@H]2OCc3ccccc3-c3c(n(C)c4ccccc34)C(=O)N([C@@H](C)CO)C[C@H]2C)c1 -84.5 /
COCCNC(=O)C[C@@H]1CC[C@@H]2[C@H](COC[C@H](O)CN2Cc2cccc(-c3ccncc3)c2)O1 . .
COc1cccc(C#Cc2ccc3c(c2)O[C@@H](CN(C)C(=O)c2ccccn2)[C@H](C)CN([C@H](C)CO)S3(=O)=O)c1 . .
Cc1noc(C)c1S(=O)(=O)N(C)C[C@@H]1OCCCC[C@@H](C)Oc2ccc(NC(=O)Nc3ccc(F)cc3)cc2C(=O)N([C@@H](C)CO)C[C@@H]1C . .
C[C@@H]1CN([C@@H](C)CO)C(=O)c2cccc(NC(=O)c3nc4ccccc4s3)c2O[C@H]1CN(C)C(=O)NC1CCCCC1 -89 /
Cc1ccc(S(=O)(=O)N(C)C[C@H]2Oc3ccc(NC(=O)Cc4cn(C)c5ccccc45)cc3C(=O)N([C@@H](C)CO)C[C@H]2C)cc1 . .
CO[C@H]1CN(C)C(=O)c2ccc(NC(=O)Nc3ccc(Cl)c(Cl)c3)cc2OC[C@H](C)NC[C@H]1C / -97
CC(C)CC#Cc1ccc2c(c1)O[C@@H](CN(C)Cc1cccc(F)c1)[C@H](C)CN([C@H](C)CO)S2(=O)=O -92 .
CCC(=O)N(C)C[C@@H]1Oc2cc(-c3ccc(OC)cc3)ccc2S(=O)(=O)N([C@H](C)CO)C[C@H]1C . .
CNC[C@@H]1Oc2cc(C#Cc3ccc(OC)cc3)ccc2S(=O)(=O)N([C@@H](C)CO)C[C@H]1C -85.0 .
CO[C@@H]1CN(C)C(=O)c2cc(NC(=O)C3CC3)ccc2OC[C@H](C)N(Cc2cc(F)ccc2F)C[C@H]1C . /
C[C@H]1CN([C@@H](C)CO)C(=O)c2cccc(NC(=O)c3ccc(-c4nccs4)cc3)c2O[C@@H]1CN(C)Cc1ccc(C(=O)Nc2ccccc2N)cc1 -90 .
O=S(=O)(NC[C@@H]1CC[C@@H]2[C@@H](CN2CC(c2ccccc2)c2ccccc2)O1)c1ccccc1F . /
CC(C)(O)C#Cc1ccc([C@H]2[C@H]3CN(Cc4ccccc4F)CCCCN3[C@H]2CO)cc1 . .
O=C(C[C@@H]1C=C[C@@H](NS(=O)(=O)c2ccc(F)cc2)[C@@H](CO)O1)NCc1ccc(Cl)c(Cl)c1 . .
SMILES Pf_Dd2_growth C_diff_HTS
C[C@@H]1CCCCO[C@@H](CN(C)C(=O)Nc2cccc3ccccc23)[C@H](C)CN([C@H](C)CO)C(=O)c2cc(NC(=O)Nc3ccc(C(F)(F)F)cc3)ccc2O1 . .
CN(C)CC(=O)Nc1ccc2c(c1)[C@@H]1C[C@@H](CC(=O)NCc3ccccc3)O[C@H](CO)[C@@H]1O2 . /
C[C@@H]1CCCCO[C@@H](CN(C)Cc2ccc(C(F)(F)F)cc2)[C@@H](C)CN([C@@H](C)CO)C(=O)c2cc(NC(=O)Nc3ccc4c(c3)OCO4)ccc2O1 . /
O=C(c1cccnc1)N1CC2(C1)[C@H](c1ccccc1)[C@H](CO)N2CC1CC1 . .
C[C@@H]1CCCCO[C@H](CN(C)C(=O)Cc2ccccc2)[C@@H](C)CN([C@@H](C)CO)C(=O)c2cc(NC(=O)Nc3ccc4c(c3)OCO4)ccc2O1 -84 .
COCC(=O)Nc1ccc2c(c1)C(=O)N(C)C[C@@H](OC)[C@H](C)CN(Cc1cccc(F)c1)[C@H](C)CO2 . /
CCCC(=O)N1CCC2(CC1)CN(Cc1cccnc1)[C@@H](CO)c1[nH]c3cc(OC)ccc3c12 -89.5 .
CO[C@@H]1CN(C)C(=O)c2ccc(NS(=O)(=O)c3ccccc3C)cc2OC[C@@H](C)N(C)C[C@H]1C . /
C[C@@H]1CN([C@H](C)CO)C(=O)Cc2cc(NS(=O)(=O)c3ccccc3)ccc2O[C@H]1CN(C)Cc1ccc(C(=O)Nc2ccccc2N)cc1 . .
COCC(=O)N1[C@H](CO)[C@@H]2c3ccccc3N(C(=O)c3ccccc3)C[C@@H]21 . .
C[C@@H]1CN([C@@H](C)CO)C(=O)c2cc(NC(=O)c3ccccc3)ccc2O[C@@H](C)CCCCO[C@@H]1CN(C)C(=O)Nc1ccc(C(F)(F)F)cc1 -87 .
O=C(C[C@@H]1CC[C@@H](NS(=O)(=O)c2ccc(F)cc2)[C@@H](CO)O1)NCc1ccccc1F . .
Cc1ccc(S(=O)(=O)Nc2ccc3c(c2)C(=O)N([C@@H](C)CO)C[C@H](C)[C@@H](CN(C)C(=O)Nc2cccc4ccccc24)OCCCC[C@@H](C)O3)cc1 -85 .
CCS(=O)(=O)N1CCCCN2[C@H](CO)[C@@H](c3ccc(-c4cccc(C#N)c4)cc3)[C@@H]2C1 -89 .
C[C@@H]1CCCCO[C@H](CN(C)S(=O)(=O)c2ccc(F)cc2)[C@H](C)CN([C@@H](C)CO)C(=O)c2cc(NC(=O)Nc3ccc4c(c3)OCO4)ccc2O1 -81 .
C[C@@H]1CN([C@@H](C)CO)C(=O)c2cc(C#Cc3cccnc3)cnc2O[C@@H]1CN(C)C . .
CO[C@@H]1CN(C)C(=O)c2ccc(NC(=O)Nc3ccc(C(F)(F)F)cc3)cc2OC[C@H](C)NC[C@H]1C -95 /
C[C@H](CO)N1C[C@H](C)[C@@H](CN(C)Cc2cccc(F)c2)Oc2cc(-c3cccc(C#N)c3)ccc2S1(=O)=O . .
